Holding throughout (assay): universal protein binding microarray (PBM); transcription factors of Arabidopsis thaliana; high values mean tight binding
What all share (settings): protein: recombinant; tags: GST; chain copies: 2; dsDNA, one strand shown

Experiment [1] addresses T1, GST-ANAC092(1-176) (Arabidopsis thaliana, UniProt Q9FKA0 1-176).
T1 sequence: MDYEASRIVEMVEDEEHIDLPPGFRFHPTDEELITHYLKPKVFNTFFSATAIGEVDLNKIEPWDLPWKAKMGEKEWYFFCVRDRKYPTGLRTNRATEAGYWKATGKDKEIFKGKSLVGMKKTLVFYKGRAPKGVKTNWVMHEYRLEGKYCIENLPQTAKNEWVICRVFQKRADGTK
In a few lines: (§1)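 For zinc-finger proteins, zinc acetate was added while GST-tagged NAC-domain, full-length or DNA-binding-domain proteins were induced in cells. Purification used glutathione–Sepharose 4B, and quantification used A280 or anti-GST western blot. Custom all-10-mer Agilent 4 × 180K arrays, made double-stranded by primer extension, each received a protein at 200 to 500 nM final in duplicate. Scoring covered gapped and ungapped 8-mers, with binding given as the normalised enrichment score (E-score).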

The target in experiment [2] is GST-NTL6(1-168) (Arabidopsis thaliana, UniProt Q9SCK6 1-168). The gist of the method:
as §1

The target in experiment [3] is T2, GST-ANAC055(1-171) (Arabidopsis thaliana, UniProt Q9LDY8 1-171).
T2 sequence: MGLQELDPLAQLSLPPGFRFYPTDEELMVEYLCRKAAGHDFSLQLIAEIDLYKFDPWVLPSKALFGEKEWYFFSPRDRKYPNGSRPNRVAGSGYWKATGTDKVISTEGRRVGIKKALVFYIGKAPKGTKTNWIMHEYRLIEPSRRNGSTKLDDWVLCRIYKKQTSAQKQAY
The gist of the method: as §1

Experiment [4] has as its target T3, GST-ATAF1 NAC domain (Arabidopsis thaliana, UniProt Q39013 7-158).
T3 sequence: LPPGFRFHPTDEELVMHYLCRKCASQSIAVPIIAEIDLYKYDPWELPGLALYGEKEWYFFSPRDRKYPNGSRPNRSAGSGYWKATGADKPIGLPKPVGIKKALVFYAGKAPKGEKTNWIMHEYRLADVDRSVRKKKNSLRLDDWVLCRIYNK
In a few lines: as §1

The target of experiment [5] is T4, GST-ANAC092(1-285) full length (Arabidopsis thaliana, UniProt Q9FKA0 1-285).
T4 sequence: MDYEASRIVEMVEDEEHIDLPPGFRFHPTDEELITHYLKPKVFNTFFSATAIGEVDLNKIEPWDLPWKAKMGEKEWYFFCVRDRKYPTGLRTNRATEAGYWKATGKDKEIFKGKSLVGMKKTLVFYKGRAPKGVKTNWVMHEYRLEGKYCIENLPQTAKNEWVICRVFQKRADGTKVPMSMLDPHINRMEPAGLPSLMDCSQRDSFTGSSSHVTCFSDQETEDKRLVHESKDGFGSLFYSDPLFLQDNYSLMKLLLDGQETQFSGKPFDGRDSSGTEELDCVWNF
In a few lines: as §1

Experiment [6] has as its target T5, GST-NST2(1-184) (Arabidopsis thaliana, UniProt Q9M274 1-184).
T5 sequence: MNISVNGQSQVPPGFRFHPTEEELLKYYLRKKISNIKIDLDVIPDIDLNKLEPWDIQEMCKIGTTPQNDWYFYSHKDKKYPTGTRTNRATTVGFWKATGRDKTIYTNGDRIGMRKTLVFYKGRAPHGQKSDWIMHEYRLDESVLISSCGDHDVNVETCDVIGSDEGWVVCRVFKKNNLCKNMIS
The gist of the method: as §1

Experiment [7] has as its target T6, GST-NTL8 NAC domain (Arabidopsis thaliana, UniProt Q9XIN7 14-156).
T6 sequence: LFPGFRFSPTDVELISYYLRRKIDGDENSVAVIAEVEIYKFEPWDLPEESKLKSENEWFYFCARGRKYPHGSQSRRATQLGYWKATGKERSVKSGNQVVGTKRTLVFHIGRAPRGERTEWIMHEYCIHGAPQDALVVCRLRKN
In a few lines: as §1

Experiment [8] addresses T7, GST-SND1(1-203) (Arabidopsis thaliana, UniProt Q9LPI7 1-203).
T7 sequence: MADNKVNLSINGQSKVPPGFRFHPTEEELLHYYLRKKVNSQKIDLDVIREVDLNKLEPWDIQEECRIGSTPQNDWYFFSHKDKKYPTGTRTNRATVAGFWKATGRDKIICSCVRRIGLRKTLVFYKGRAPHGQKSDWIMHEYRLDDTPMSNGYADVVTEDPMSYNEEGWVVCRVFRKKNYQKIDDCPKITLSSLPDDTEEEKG
The gist of the method: as §1

Experiment [9] addresses T8, GST-VND3 NAC domain (Arabidopsis thaliana, UniProt Q9FH59 12-162).
T8 sequence: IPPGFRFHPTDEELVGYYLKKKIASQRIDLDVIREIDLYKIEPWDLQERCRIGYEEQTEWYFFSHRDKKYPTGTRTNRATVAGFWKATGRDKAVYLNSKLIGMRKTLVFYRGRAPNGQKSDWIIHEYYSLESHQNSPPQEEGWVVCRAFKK
In a few lines:
as §1

For experiment [10], the target named is T9, GST-VND7 NAC domain (Arabidopsis thaliana, UniProt Q9C8W9 9-158).
T9 sequence: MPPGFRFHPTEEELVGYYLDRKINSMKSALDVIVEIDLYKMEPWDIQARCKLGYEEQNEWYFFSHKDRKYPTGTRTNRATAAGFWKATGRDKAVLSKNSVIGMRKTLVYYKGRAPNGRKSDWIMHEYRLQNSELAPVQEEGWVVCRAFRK
The gist of the method:
as §1

For experiment [11], the target named is T10, GST-ANAC019 NAC domain (Arabidopsis thaliana, UniProt Q9C932 14-162).
T10 sequence: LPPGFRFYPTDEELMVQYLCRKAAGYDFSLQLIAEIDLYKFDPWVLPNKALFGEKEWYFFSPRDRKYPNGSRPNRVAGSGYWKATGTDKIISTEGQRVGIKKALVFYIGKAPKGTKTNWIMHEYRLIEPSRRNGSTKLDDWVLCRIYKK
The gist of the method: as §1

Experiment [12] deals with T11, GST-NAP(1-166) (Arabidopsis thaliana, UniProt O49255 1-166).
T11 sequence: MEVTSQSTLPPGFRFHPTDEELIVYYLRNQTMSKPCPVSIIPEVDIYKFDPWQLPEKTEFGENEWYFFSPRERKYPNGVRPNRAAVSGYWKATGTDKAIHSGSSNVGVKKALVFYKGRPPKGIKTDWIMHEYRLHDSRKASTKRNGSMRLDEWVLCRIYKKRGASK
In a few lines:
as §1

GST-NTL6(1-168), sequence (Q9SCK6 1-168): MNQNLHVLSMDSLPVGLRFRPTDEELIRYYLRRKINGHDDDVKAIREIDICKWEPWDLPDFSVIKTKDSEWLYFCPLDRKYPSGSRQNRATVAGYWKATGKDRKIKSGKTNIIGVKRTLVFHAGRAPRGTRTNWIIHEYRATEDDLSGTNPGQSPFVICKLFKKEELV

Consider GCAAGAAA, for which the binding signal was 0.295 E-score in experiment [1]; 0.306 E-score in experiment [2]; 0.0836 E-score in experiment [3]; 0.189 E-score in experiment [4]; 0.401 E-score in experiment [5]; 0.201 E-score in experiment [6]. In addition, the binding signal in experiment [7] was determined as 0.229 E-score; in experiment [8] it was 0.307 E-score; in [9], 0.12 E-score; in experiment [10], 0.0827 E-score.

In the case of GCAAGCAA, the binding signal was 0.367 E-score in [1]; 0.26 E-score in experiment [2]; 0.167 E-score in experiment [11]; 0.0669 E-score in [3]; 0.42 E-score in [5]; 0.28 E-score in experiment [6]. For the same sequence, the binding signal in experiment [7] was 0.0916 E-score; in [8], 0.4 E-score; in experiment [9], 0.0906 E-score; in experiment [10], 0.216 E-score.

Consider ATTCCTTA, for which the binding signal came out at 0.103 E-score in [1]; 0.486 E-score in experiment [2]; 0.0942 E-score in [11]; 0.114 E-score in experiment [3]; 0.126 E-score in experiment [4]; 0.115 E-score in experiment [5]. Moreover, the binding signal in [6] turned out to be 0.224 E-score; in experiment [7], 0.237 E-score; in [8], 0.306 E-score; in experiment [9], 0.0907 E-score; in experiment [10], 0.064 E-score.

In the case of AGGGTAAG, the binding signal in [1] came out at 0.0785 E-score; in experiment [2], 0.245 E-score; in experiment [11], 0.0566 E-score; in experiment [12], 0.0509 E-score; in experiment [6], 0.0565 E-score; in [7] it was 0.429 E-score. The results for the binding signal in experiment [8], in [9] and in experiment [10] were 0.111 E-score, 0.0682 E-score and 0.0597 E-score, respectively.

As for AGCGTAAG, the binding signal turned out to be 0.191 E-score in experiment [1]; 0.0608 E-score in [2]; 0.0588 E-score in [3]; 0.0897 E-score in [4]; 0.312 E-score in experiment [5]; 0.172 E-score in [6]. The binding signal in experiment [7] came out at 0.0559 E-score; in experiment [8] it was 0.4 E-score; in [9] it was 0.131 E-score; in experiment [10] it was 0.141 E-score.

GTTGCTTA: the binding signal in [1] turned out to be 0.342 E-score; in experiment [2], 0.425 E-score; in experiment [3], 0.0695 E-score; in experiment [4], 0.0821 E-score; in experiment [5], 0.393 E-score; in experiment [6], 0.327 E-score. In addition, the binding signal came to 0.13 E-score in experiment [7], 0.469 E-score in experiment [8], 0.0814 E-score in experiment [9] and 0.14 E-score in experiment [10].

Regarding GTTTCTTA, the binding signal in [1] amounted to 0.226 E-score; in experiment [2], 0.435 E-score; in experiment [11] it was 0.141 E-score; in experiment [3], 0.185 E-score; in [4], 0.257 E-score; in experiment [5] it was 0.313 E-score. Moreover, the binding signal came out at 0.311 E-score in [6]; 0.28 E-score in experiment [7]; 0.33 E-score in experiment [8]; 0.16 E-score in experiment [9]; 0.0761 E-score in experiment [10].

AGAAGGAA: the binding signal in experiment [1] came out at 0.192 E-score; in experiment [2] it was 0.417 E-score; in experiment [11], 0.0646 E-score; in [3], 0.117 E-score; in experiment [4], 0.149 E-score; in [5] it was 0.156 E-score. Besides, the binding signal in experiment [6] stood at 0.177 E-score; in experiment [7], 0.379 E-score; in experiment [8], 0.157 E-score; in experiment [9], 0.0779 E-score; in [10], 0.0759 E-score.

These data come from publication PMC4081100, “A DNA-binding-site landscape and regulatory network analysis for NAC transcription factors in Arabidopsis thaliana”.
